An excerpt weighted towards active compounds, which were near 0.74% of everything screened.
Vif-A3F inh = inhibitors of Vif-A3F interaction; 0.2% of 390,000 active; HeLa A3F-eYFP + Vif (tagged APOBEC3F with the HIV-1 protein that degrades it), YFP fluorescence increase; Potency, µM (titrated, usually from 46.1 µM), inactives show top-dose activity, negative = active; AID 602313; further: potency means the concentration at half of the fitted maximal effect; % of control where 0% means no effect; nearly all actives have a fitted effect of over 65% in size
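HeLa cells stably expressing A3F-eYFP plus Vif, plated and incubated overnight at 37 deg C, then exposed to compounds overnight at 37 deg C. Blocked degradation read as raised yellow fluorescence (Ex 488/Em 500-530).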
Vif-APOBEC3G blk = inhibitors of Vif-APOBEC3G interaction | HeLa A3G-eYFP + Vif (tagged APOBEC3G with the HIV-1 protein that degrades it), YFP fluorescence, overnight | 0.076% of 410,000 active | Potency, µM (doses to about 46.1 µM), for inactives: top-dose activity, negative = active, actives largely listed as inhibitors | Q9HC16 | AID 602310; further: potency means the concentration at half of the fitted maximal effect; on the % scale 0 is the no-effect control and ±100 the full control effect; nearly all actives have a fitted effect of over 60% in size
Target sequence (Q9HC16 whole entry, looked up): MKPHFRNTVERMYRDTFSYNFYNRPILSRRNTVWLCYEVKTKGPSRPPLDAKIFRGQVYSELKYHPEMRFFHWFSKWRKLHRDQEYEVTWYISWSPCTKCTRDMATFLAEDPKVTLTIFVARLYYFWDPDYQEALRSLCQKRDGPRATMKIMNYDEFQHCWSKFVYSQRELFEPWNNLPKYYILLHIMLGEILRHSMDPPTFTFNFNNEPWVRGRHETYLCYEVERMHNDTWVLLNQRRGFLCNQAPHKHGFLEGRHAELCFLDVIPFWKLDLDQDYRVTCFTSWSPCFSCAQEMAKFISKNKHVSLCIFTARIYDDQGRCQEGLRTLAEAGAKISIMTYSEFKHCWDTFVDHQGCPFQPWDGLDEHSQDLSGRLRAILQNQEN
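Read-out is eYFP fluorescence (Ex 488/Em 500-530) from Vif-expressing HeLa A3G-eYFP cells; more signal means A3G escaped Vif-mediated degradation. Cells plated overnight, compound pinned in, incubated overnight at 37 deg C.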
PINK1 expr mod = changes PINK1 expression | 0.2% of 410,000 active | Potency, µM (top dose mostly 76.6 µM), for inactives: at the top dose activation (PINK1 increase), most hits filed as activators | PINK1 immunofluorescence, high-content cytometry, 24 h; active means well fitted activation curve with a large enough effect; inconclusive means small, poorly fitted or top-dose-only effect; cell line not stated here; further: potency means the concentration at half of the fitted maximal effect; % of control where 0% means no effect; nearly all actives have a fitted effect of over 65% in size
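Compound titrations (5 concentrations, 24 h) on a stable cell line; DMSO and CCCP controls. Endpoint: fixed-cell PINK1 immunofluorescence with mitochondrial, cell and nuclear markers, scanned by microplate cytometer.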
GRP78 ERSR act = inducers of ER stress response in human glioma cells; U87-MG GRP78 promoter luciferase reporter, 16 h; Potency, µM, inactives show at the highest dose activation, most hits filed as activators; 0.02% of 420,000 active; AID 602332; further: potency means the concentration at half of the fitted maximal effect; series mostly up to about 76 µM; % of control where 0% means no effect; nearly all actives have a fitted effect of over 35% in size
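Stably transfected U87-MG human glioma cells carrying a GRP78-based luminescent sensor were seeded at 1000 cells/well, pin-dosed with compounds and incubated 16 h. Luciferase reagent was then added, and end-point luminescence was read after 10 min at room temperature.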
Akt phos inh = blocks phosphorylation of Akt; 0.32% of 360,000 active; Neuro2A IGF-stimulated pAkt S473 HTRF, 20 min; hits give low values; activity change, % for hits at 50 µM; AID 651550; in the data active means activity change below about -80%; inconclusive means mostly about -51% to -80%; further: on the % scale 0 is the no-effect control and ±100 the full control effect
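Neuro2A cells in DMEM with 0.5% FBS, overnight at 37 deg C, given compound at single 50 µM final, then IGF (6 nM final) for 20 min at 37 deg C. Lysed; phospho-Akt Ser473 by HTRF after 24 h, 665/615 ratio.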
LDHA block = LDHA (human) enzyme inhibition | AID 1347041 | purified LDHA, NADH/diaphorase-resazurin fluorescence; hits give low values | activity change, % (values are at about 110 or 230 µM) | 0.15% of 480,000 active; in the data active means activity change below about -30%; inconclusive means mostly about -25% to -30%;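 further: plate controls were DMSO wells for no effect and wells without enzyme for full effect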
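LDH5 2 nM; NADH 0.06 mM, pyruvate 0.2 mM; 200 mM Tris pH 7.4, EDTA, Tween-20; 5 min RT. Detection: diaphorase 0.133 mg/mL + resazurin 37 µM, fluorescence ex540/em590 at 0 and 20 min; normalized to enzyme-free and DMSO wells.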
An asterisk follows results filed as active; i = inactive; ? = inconclusive; / = not tested or not shown; [ ] = dose if it differs, or a comment. Unless noted, the call rests on the fitted dose curve; in most records, active means well fitted curve in the direction sought with a large enough effect; inconclusive means small, poorly fitted or top-dose-only effect, or another doubt; inactive means no such curve, though single readings can be large; an effect the other way counts as inactive or inconclusive.

SMILES	Vif-A3F inh	Vif-APOBEC3G blk	PINK1 expr mod	GRP78 ERSR act	Akt phos inh	LDHA block
O=C1S/C(=C\c2ccc(O)c([N+](=O)[O-])c2)C(=O)N1Cc1cccc([N+](=O)[O-])c1	-3%	0%	40µM*	-3%	i	-10
CCc1ccc(C(=O)NC(=S)Nc2ccc(N3CCOCC3)cc2)cc1	10µM*	1%	9%	-4%	i	-1
CCOC(=O)c1nn(C23CC4CC(CC(C4)C2)C3)c2c1C(=O)N(c1ccc(C)cc1)C2=O	-2%	4%	-1%	-3%	-110%*	-4
CCOc1cc(/C=C2/C(=N)N3C(=NC2=O)SN=C3S(C)(=O)=O)ccc1OC(=O)c1ccco1	13µM*	-7%	0%	-1%	i	-1
O=C1C(=Cc2cccn2-c2ccccc2)C(=O)c2ccccc21	28µM*	?	?	2%	i	-2
c1ccc(OCCOCCN2CCOCC2)cc1	0%	0%	1%[38.3 µM]	-3%	i	-3
COc1ccccc1N=Nc1ccc(O)c2ncccc12	4%	0%	11%	0%	i	12
O=C(Nc1cccc(Cl)c1)N1CCSc2ncccc21	/	/	/	/	/	-25
O=C1C(=Cc2cccn2-c2ccc(O)cc2)C(=O)c2ccccc21	?	-7%	?	0%	i	8
CCOc1cc(/C=N\Nc2ccc([N+](=O)[O-])cc2)ccc1OCC(=O)Nc1ccc(C)c(C)c1	/	?	?	-5%	i	-3
Cc1ccc(-c2cc(C(=O)NCCCN(C)C)c3ccccc3n2)cc1C	/	/	/	/	/	8
CC1CN(C(=O)CCN2C(=O)c3ccccc3C2=O)CC(C)O1 (stereo not drawn)	-7%	2%	0%	-5%	-117%*	-15
CCNc1c(NC(=O)C(C)(C)C)c(=O)oc2ccccc12	/	/	/	/	/	1
NNC(=S)Nc1c(F)cc(F)cc1Br	11µM*	0%	2%	0%	i	0
COc1cccc(C(=O)N2CCN(C(=O)c3cccs3)CC2)c1OC	4%	0%	-1%	-4%	-112%*	-4
O=C(CN1CCCCCCC1)N/N=C/c1ccccc1F	?	1%	-3%	1%	i	-18
Cc1cnc(C(=O)N(Cc2cccs2)C2CC2)cn1	/	/	/	/	/	-7
Cc1ccc(Cn2nc(C)c(NC(=O)COCc3cc(-c4cccs4)on3)c2C)cc1	/	/	/	/	/	5
CCN(CC(=O)Nc1ccc(NC(C)=O)cc1)CC(=O)Nc1cccc(Cl)c1	1%	0%	-2%	-3%	i	-8
CC(C)Cn1nnnc1SCC(=O)N(Cc1cccs1)c1ccc2c(c1)OCCO2	/	/	/	/	/	4
Cc1nc2nc(Cc3ccccc3)[nH]n2c(=O)c1Cl	1%	-4%	-1%	-1%	-114%*	-5
Cc1cc2c(c(SCC(=O)Nc3ccccc3)n1)C(=O)OC2	/	/	/	/	/	-37*
c1ccc(-c2ccccc2OCCCCn2ccnc2)cc1	-7%	1%	3%	-2%	i	-37*
COc1ccc(C2CCCCCN2C(=O)c2ccc(-n3cccn3)cc2)cc1 (stereo not drawn)	/	/	/	/	/	12
Cc1ccc(NC(=O)CSCC(=O)OC(C)C(=O)Nc2ccc(S(N)(=O)=O)cc2)c(C)c1 (stereo not drawn)	?	3%	-3%	-1%	i	-44*
SMILES	Vif-A3F inh	Vif-APOBEC3G blk	PINK1 expr mod	GRP78 ERSR act	Akt phos inh	LDHA block
O=C(Nc1cc(N2CCOCC2)ncn1)c1ccccc1	/	0%	-1%	35µM*	i	-2
Cc1ccc(OCCCC(=O)NCc2ccco2)cc1	-3%	0%	3%[38.3 µM]	-3%	i	4
Cc1noc(C)c1CSc1nc2[nH]ncc2c(=O)n1-c1ccccc1	-16%	-31%	8%	-6%	i	-3
COc1ccc(C(=O)OCCN2C(=O)c3ccccc3C2=O)cc1	-9%	-4%	11µM*	1%	i	-1
O=C(Oc1ccccc1)c1cccc(C(=O)Oc2ccccc2)c1	/	/	/	-9%	/	/
COc1ccc(OC)c(CN2CCC(C)CC2)c1	/	/	/	/	/	-4
Cc1ccccc1-n1c(SC(C)C(N)=O)nnc1-c1cccnc1 (stereo not drawn)	-3%	-1%	10µM*	-2%	i	-5
Cc1ccn2c(NCc3ccccc3)c(-c3cccc(SC4CCCCC4)c3)nc2c1	0%	2%	25µM*	-1%	i	5
CCOC(=O)N1CCN(CC(=O)Nc2oc3ccc(Cl)cc3c(=O)c2-c2ccc(C)cc2)CC1	/	/	/	/	/	-19
COc1cccc(-c2ccc(-c3noc(-c4cccs4)n3)c(OC)n2)c1	-4%	-6%	2%	5%	?	-38*
Nc1nc(SCc2ccc(Cl)cc2Cl)nc2nc3c(cc12)CCCC3	22µM*	?	?	-3%	i	-4
Nc1ccc(C(=O)NCc2cccnc2)cc1	/	/	/	/	/	-3
COC(=O)C1=NN(c2ccccc2)C2(S1)SC(C(C)=O)=C(C)N2c1ccccc1 (stereo not drawn)	0%	-1%	0%	5%	-138%*	1
O=C1Nc2cc(Cl)c(Cl)cc2N(O)N1c1cccc(Br)c1	/	/	/	/	/	1
Cc1ccc(NC(=S)NNc2ncc(C(F)(F)F)cc2Cl)cc1	1%	-5%	32µM*	-12%	i	-8
CSc1nsc2nc(=O)c(/C=C3\C(C)=Nc4ccc(C)cc43)c(N)n12	?	?	1%	-5%	i	1
COc1ccccc1CC(=O)Nc1ccc([N+](=O)[O-])cc1O	0%	-5%	40µM*	-6%	i	22
CN(C)CCOc1ccccc1-c1ccccc1	-10%	-7%	-1%	-3%	i	?
COc1ccc(-c2nc3ccccc3o2)cc1NC(=O)CC(C)C	/	/	/	/	/	3
O=C(COCc1nc2ccccc2s1)N1CCN(C2CCS(=O)(=O)C2)CC1 (stereo not drawn)	/	/	/	/	/	2
COCCCNC(=O)C1CCCCC1	/	/	/	/	/	3
CCCCn1c(NCc2cc(C)ccc2O)nc2ccccc21	-11%	-8%	16µM*	-3%	i	-1

Assay outcomes: PubChem, National Center for Advancing Translational Sciences (NCATS)
